From PubChem BioAssay
Compounds with a hit are over-represented: about 2.4% of the library has one in this group of screens.
LT uptake inh: inhibitors of anthrax lethal toxin internalization; Cells, anthrax lethal toxin internalization, FRET ratio (460/530); AID 912; Potency, µM (titrated, usually from 40 µM), inactives show top-dose activity change, negative = inhibition, most hits filed as inhibitors; 70,000 tested, 0.67% active; further: on the % scale 0 is the no-effect control and ±100 the full control effect; nearly all actives have a fitted effect of over 50% in size
AmpC nodet inh: blocks E. coli AmpC beta-lactamase in absence of detergent. P00811. AmpC nitrocefin hydrolysis, absorbance 480 nm, no detergent. Potency, µM (top dose mostly 28.7 µM), for inactives: top-dose activity change, negative = inhibition. 71,000 tested, 1.8% active. AID 585; further: % of control where 0% means no effect
Target sequence (P00811 whole entry, looked up): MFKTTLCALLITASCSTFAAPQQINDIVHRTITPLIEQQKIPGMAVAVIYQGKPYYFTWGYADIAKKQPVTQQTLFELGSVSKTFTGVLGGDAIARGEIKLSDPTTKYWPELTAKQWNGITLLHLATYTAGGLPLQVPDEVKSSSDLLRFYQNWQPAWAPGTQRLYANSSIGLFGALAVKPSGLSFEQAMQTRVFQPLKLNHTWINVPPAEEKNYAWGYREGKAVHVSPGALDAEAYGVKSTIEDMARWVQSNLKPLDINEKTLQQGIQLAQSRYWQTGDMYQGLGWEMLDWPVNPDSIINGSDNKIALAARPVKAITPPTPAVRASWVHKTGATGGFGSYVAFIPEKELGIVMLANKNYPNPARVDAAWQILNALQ
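AmpC, 20 mM phosphate pH 7.0; 15 min cpd preinc, RT; start with nitrocefin (800 uM stock); A480 kinetic read, 20 s intervals, 4 min. No-enzyme wells = negative control.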
AmpC inh det: blocks E. coli AmpC beta-lactamase in presence of detergent | 71,000 tested, 0.09% active | AID 584 | Potency, µM (highest dose often 28.7 µM), without a hit: top-dose activity change, negative = inhibition | purified AmpC, nitrocefin hydrolysis with detergent | P00811; active means well fitted curve in the direction sought with a large enough effect; inconclusive means small, poorly fitted or top-dose-only effect; further: on the % scale 0 is the no-effect control and ±100 the full control effect
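E. coli AmpC (5.3 nM) in 20 mM phosphate pH 7.0 with 0.01% Triton X-100, preincubated 15 min RT with compound; nitrocefin (2 uL of 800 uM stock) hydrolysis followed by 480 nm absorbance every 20 s over 4 min.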
SmPrx2 inh: Schistosoma mansoni Prx2 inhibition | Potency, µM | 65,000 tested, 0.07% active | S. mansoni Prx2 activity coupled to TGR/GSH (TGR is thioredoxin glutathione reductase), NADPH fluorescence loss, qHTS
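qHTS, coupled TGR/Prx2 format; 15 min compound preincubation at RT; reaction started with H2O2 (2.5 mM aliquot); kinetic NADPH fluorescence decrease, ex 365/em 450 nm.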
* marks the source's active call; other numbers are inactive results; ? = inconclusive; · = no result given; ! = a repeat was not active; [ ] = remark or other dose. Unless noted, the call rests on the fitted dose curve. Potency means the concentration at half of the fitted maximal effect.

SMILES	LT uptake inh	AmpC nodet inh	AmpC inh det	SmPrx2 inh
O=c1cnc2cnc(Oc3ccccc3)nc2n1CCc1ccccc1	-14%	23%	1%	>57
COc1cc2c(cc1OC)C(c1ccc(N)cc1)=NNC(=O)C2	?	18%	-2%	>57
COc1ccccc1NC(=O)C1(C)Cc2ccccc2C(=O)O1 (stereo unspecified)	-1%	4µM*[single pt active]	7%	>57
O=C(Cn1c(C(=O)N2CCc3ccccc3C2)cc2sccc21)c1ccccc1	?	16µM*[single pt active]	6%	>57
Cc1oc(-c2ccc(Cl)cc2)nc1CS(=O)CC(=O)NCCN1CCCC1 (stereo unspecified)	-17%	4µM*[single pt active]	12%	>57
CN(C)[C@H]1C(=O)C(C(=O)NCN2CCCC2)=C(O)[C@]2(O)C(=O)C3=C(O)c4c(O)cccc4[C@@](C)(O)[C@H]3C[C@@H]12	-2%[3.58 µM]	0%[12.8 µM]	-1%[12.8 µM]	>57
CCCN(c1ccc(C(C)C)cc1)S(=O)(=O)c1c(C)noc1C	-20%	15%	-4%	>57
N[C@@H](Cc1cc(-c2ccc(Cl)cc2Cl)cc(CP(=O)(O)O)c1O)C(=O)O	?	?	16µM*	>57
CN1[C@@H]2CC[C@H]1CC(O[C@@H](c1ccccc1)c1ccc(Cl)cc1)C2 (stereo partly specified)	10µM*	99%	5%	>57
COc1ccc(N2CSC3=C(C#N)C(c4cc(OC)c(OC)cc4OC)CC(=O)N3C2)c(OC)c1 (stereo unspecified)	-13%	96%	12%	>57
C=CCn1c2ccccc2c2nnc(SCCCn3c(=O)[nH]c4ccccc43)nc21	6.3µM*	21%	-3%	·
O=C(Cn1ncc2c(=O)oc3ccccc3c21)NCC1COc2ccccc2O1 (stereo unspecified)	-3%	0.79µM*	13%	>57
COc1ccc(S(=O)(=O)NCCSCc2ccco2)cc1	-4%	13µM*[single pt active]	14%	>57
Oc1c(Cl)c(Cl)cc(Cl)c1Cl	-5%	-18%	7%	·
N=C(N)c1ccc(N2CCN(C3CCN(CC(=O)O)CC3)CC2)cc1	-16%	·	·	·
COc1cccc(C2CC(c3c(F)cccc3Cl)n3nc(N)nc3N2)c1 (stereo unspecified)	-18%	35%	-2%	>57
CCCOc1nc2c(c(=O)n(C)c(=O)n2C)n1CCC	-3%	11%	22%	>57
CCCCNN	·	1%[5.75 µM]	-1%[5.75 µM]	>57
Cc1cccc(NCc2nc(-c3ccccc3)no2)c1	?	2.5µM*[single pt active]	10%	>57
CN(CCNC(=O)c1cn(C)c2ccc(S(=O)(=O)N(C)C)cc2c1=O)CCc1ccccc1	-13%	4µM*[single pt active]	14%	>57
O=C(c1cc(C(F)(F)F)cc(C(F)(F)F)c1)N1CCC[C@@]2(CCN(Cc3ccncc3)C2)C1	-8%	79%	-2%	>57
COc1cccc(/C=N/n2c(C)c3c(C)nnc(C)c3c2C)c1O	?	24%	-3%	>57
COc1ccc(C(C)(C)C)cc1NC(=O)Nc1ccc2c(c1)OCO2	10µM*	-4%	0%	>57
C=CCSc1nnc(NC(=O)CSc2nc3ccccc3o2)s1	26%	10µM*[single pt active]	-3%	>57
COc1cc2cc(C(c3nnnn3C3CCCC3)N3CCc4ccccc43)c(=O)[nH]c2cc1OC (stereo unspecified)	?	118%	20%	>57
SMILES	LT uptake inh	AmpC nodet inh	AmpC inh det	SmPrx2 inh
COc1ccc([C@H](O)c2ccccn2)cc1	-7%[8 µM]	2%[5.75 µM]	-7%[5.75 µM]	>57
COCCNC(=O)c1ccc(CS(=O)(=O)c2c(Cl)cccc2Cl)o1	1%	20%	7%	>57
COc1ccc(S(=O)(=O)Cc2ccc(C(=O)NCc3ccccn3)o2)cc1	?	4µM*[single pt active]	11%	>57
COC(=O)c1ccc(C(NC(=O)OCc2ccccc2)/C(=C/[C@@H](C)C(=O)NCc2cccnc2)c2cccnc2)cc1 (stereo partly specified)	1%	116%	23%	·
CCOC(=O)c1nnn(CC(=O)Nc2cc(Cl)ccc2C)c1C(=O)OCC	7.9µM*	16%	-3%	>57
CCOc1ccc(C2CC(c3cccc(OC)c3)Nc3nc(N)nn32)cc1 (stereo unspecified)	-5%	80%	10%	>57
Cc1ccccc1S(=O)(=O)Cc1ccc(C(=O)N2CC(C)CC(C)C2)o1 (stereo unspecified)	3%	4µM*[single pt active]	10%	>57
COC(=O)c1ccc(C(NC(=O)OCc2ccccc2)/C(=C/[C@@H](C)C(=O)NC2CCCCC2)c2cccnc2)cc1 (stereo partly specified)	?	116%	0%	·
CNc1nc(-c2cccc(NS(C)(=O)=O)c2)nc2ccccc12	4%	2%	14%	>57
Nc1ccc(N2CCCCC2)cc1N1CCCCC1	0%	13%	5%	>57
CCCCCCCCCC(=O)N[C@@H](CN1CCOCC1)[C@@H](O)c1ccccc1	-11%	124%	-4%	>57
COc1cc2c(cc1OC)-c1cc3nc4ccccc4nc3n1C(C)(C)C2	?	70%	-3%	>57
CCCOc1ccc(Cc2nn3c(=O)/c(=C/c4ccco4)sc3nc2=O)cc1	-1%	10µM*[single pt active]	-2%	>57
Cn1c(C(=O)N2CCN(c3ccc(F)cc3)CC2)cc2c(=O)n(C)c3ccccc3c21	-2%	10%	10%	>57
O=C(c1ccco1)N1CCN(c2ncccn2)CC1	-13%	4µM*[single pt active]	14%	>57
COC(=O)c1ccc2c(c1)NC(=O)C1CCCN21 (stereo unspecified)	?	4µM*[single pt active]	27%	>57
COc1c2ccoc2nc2c(OC)c(OC[C@H](O)C(C)(C)O)ccc12	13µM*!	9%	-4%	>57
Cc1nc2c(cnn2-c2ccc(Cl)cc2)c(=O)n1-c1ccc2c(c1)OCCO2	4%	24%	-5%	>57
COc1cc(C2C(C(=O)OC(C)C)=C(C)Nc3ncnn32)cc(OC)c1OC (stereo unspecified)	-1%	4µM*[single pt active]	14%	>57
c1ccc(-c2nnc3sc(CN4CCC5(CC4)OCCO5)cn23)cc1	8%	5%	-4%	>57
O=C(Nc1ccc2c(c1)OCO2)c1ccc(COc2ccc3c(c2)CCC3)o1	6.3µM*	-20%	-4%	>57
CCN1CCN(Cc2ccc(NC(=O)Nc3ccc(OC)cc3)cc2)CC1	-11%	4µM*[single pt active]	13%	>57
COc1ccc(S(=O)(=O)Cc2ccc(C(=O)N3CCN(c4ccc(Cl)cc4)CC3)o2)cc1	13µM*	84%	5%	>57
Cc1ccc(S(=O)(=O)C2(C(=O)Nc3nccs3)CC2)cc1	-5%	4µM*[single pt active]	12%	>57
O=C(CSCc1ccco1)c1ccc(Cl)s1	-8%	10µM*	12%	>57
CCOc1ccc(-n2c(CC)nc3ccccc3c2=O)cc1	-17%	3.2µM*[single pt active]	12%	>57
COc1ccc(S(=O)(=O)Cc2ccc(C(=O)N3CCN(c4ccccn4)CC3)o2)cc1	-14%	4µM*[single pt active]	11%	>57
Cn1c(Cn2c(=O)sc3ccccc32)nnc1SCC(=O)N1CCc2ccccc21	-4%	4µM*[single pt active]	12%	>57
Cc1ccc(-c2csc(N3CCC(C(N)=O)(N4CCCCC4)CC3)n2)cc1	-2%	4µM*[single pt active]	14%	>57
